Test results reported in PubChem BioAssay AID623866 (Sanford-Burnham Center for Chemical Genomics, 2012).
This is one part of the list. Values without a mark were called inactive. Active and inactive are the calls of the source. The rule behind the calls is not given here.

What follows are compounds tested against Tyrosine-protein phosphatase non-receptor type 5 (Homo sapiens) (UniProt P54829) (assay: retest of PTPN5 enzyme inhibition – biochemical, fluorescence intensity, single concentration, confirmation (AID 623866;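 note: 0% = enzyme with substrate plus DMSO and 100% = substrate without enzyme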)). Settings: recombinant STEP, OMFP fluorogenic substrate, at 20 µM, hits give high values.
Tyrosine-protein phosphatase non-receptor type 5 (Homo sapiens), sequence (P54829 whole entry, looked up): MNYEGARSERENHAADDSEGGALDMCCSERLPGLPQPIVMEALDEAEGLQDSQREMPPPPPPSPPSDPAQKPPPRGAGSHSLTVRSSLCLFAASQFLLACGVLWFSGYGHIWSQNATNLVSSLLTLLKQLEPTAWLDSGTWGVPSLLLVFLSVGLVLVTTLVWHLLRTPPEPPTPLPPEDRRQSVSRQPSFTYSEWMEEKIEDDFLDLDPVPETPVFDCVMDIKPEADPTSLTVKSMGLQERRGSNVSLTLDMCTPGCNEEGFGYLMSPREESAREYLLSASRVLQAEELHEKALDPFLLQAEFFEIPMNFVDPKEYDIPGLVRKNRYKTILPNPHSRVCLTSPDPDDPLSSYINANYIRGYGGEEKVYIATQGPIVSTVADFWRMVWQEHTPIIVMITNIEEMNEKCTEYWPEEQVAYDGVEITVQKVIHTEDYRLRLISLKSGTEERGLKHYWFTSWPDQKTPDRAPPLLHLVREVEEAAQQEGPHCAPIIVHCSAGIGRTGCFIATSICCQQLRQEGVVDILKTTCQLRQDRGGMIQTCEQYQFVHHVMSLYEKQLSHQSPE

For `O=C(N/N=C/c1coc2ccccc2c1=O)c1cc2ccccc2o1`, the inhibition was 24.4% (active).
With `Cc1ccc(S(=O)(=O)c2c[nH]c3ccc(Cl)cc3c2=O)cc1` the inhibition was 23.8% (active).
With `O=C(NN=Cc1ccccc1O)NN=Cc1ccccc1O` the inhibition was 90.1% (active).
In the case of `C/C(=N\Nc1ccc(S(N)(=O)=O)cc1[N+](=O)[O-])c1cccs1`, the inhibition is reported as 64.7% (active).
With `O=C(N/N=C/c1cccc(Br)c1)c1ccc(N2CCCC2=O)cc1` the inhibition was 41.4% (active).
In the case of `N#Cc1c(-c2cccs2)nc(SCC(=O)c2ccc(Br)cc2)[nH]c1=O`, the inhibition is reported as 103% (active).
In the case of `Cc1c(CCC(=O)O)c(=O)oc2c(C)c(OCc3ccccc3Cl)ccc12`, the inhibition is reported as 42.7% (active).

In order of falling inhibition:
1. Cc1ccc(OCC(=O)Nc2ccc(-c3nc4ncccc4o3)cc2)cc1  23.6%
2. Nc1c(Cl)cc(-c2csc(N3CCCC3c3nc4cc(Cl)c(Cl)cc4n3CCOCCO)n2)cc1Cl (centres undefined)  20.3%
3. C/C=C/C(=O)Nc1ccc(N2CCN(c3ccc(C(F)(F)F)cn3)CC2)nc1  12.4%
4. O=C(COc1cccc(F)c1)Oc1ccc(C(=O)c2ccccc2)cc1  12.2%
5. Cc1ccc(-c2nnc(-c3ccc(NC(=O)c4cccs4)cc3)o2)cc1  10.7%
6. COc1ccc2[nH]c(=O)c(-c3noc(-c4ccc(F)cc4)n3)cc2c1  8.96%
7. O=C(Nc1cccnc1)c1cc2cc(Br)ccc2oc1=O  8.13%
8. COCCN(C(=S)Nc1ccccc1OC)C1CCN(C(C)C)CC1  7.61%
9. Cc1cc(C(=O)N2CCN(c3ccccn3)CC2)c(C)o1  7.4%
10. CCCS(=O)(=O)N1CCCC(C(=O)NCc2ccco2)C1 (centres undefined)  1.82%
11. Cc1ccccc1CC1(CO)CCCN(C(=O)c2cc(-c3ccccc3)no2)C1 (centres undefined)  0.313%
12. Cc1ccc(CNC(=O)CSc2nnc3c(n2)[nH]c2ccc(F)cc23)cc1  -0.633%
13. COCc1c(C(=O)N/N=C/C2CC=CCC2)nnn1-c1nonc1N (centres undefined)  -1.89%
14. Cc1ccn2c(-c3csc(Nc4ccc(C(=O)O)cc4)n3)c(C)nc2c1  -1.96%
15. N#Cc1ccc(C(=O)Nc2cccc3cccnc23)c(F)c1  -3.4%
16. CCc1ccc(NC(=O)CS(=O)CC(=O)NCCCc2ccccc2)cc1 (centres undefined)  -4.12%
17. O=C(CSC(=S)N1CCCCC1)c1c(F)cccc1F  -5.75%
